This is a sample that favours compounds with a hit; in the whole collection about 1.6% have one here.
KCNQ2 inh: rat KCNQ2 potassium channel inhibitors, primary screen, cell-based, CHO-K1, FluxOR thallium flux, B-score. Potassium voltage-gated channel subfamily KQT member 2 (Rattus norvegicus), O88943. B-score at 10 µM. 20 min; stronger effect = lower value. hit rate 1.1% among 310,000;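 active means fluorescence ratio B-score at most minus 3 library SDs, with starting brightness B-score within 2 library SDs, cut at about -5.5 in these data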
KCNQ2 enhance: potentiators of rat KCNQ2 potassium channel; CHO-K1 KCNQ2, FluxOR thallium flux fluorescence; stronger effect = higher value; B-score at 10 µM; hit rate 0.54% among 310,000; Potassium voltage-gated channel subfamily KQT member 2 (Rattus norvegicus), O88943; AID 2239, 2010;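 active means fluorescence ratio B-score at least 3 SD of library B-scores, with initial fluorescence B-score within 3 of them, cut at about 5.3 in these data; same plate scores as AID 2156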;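 further: B-score of peak minus minimum over baseline fluorescence ratio after K+ and Tl+ stimulus; positive B-score means potentiation of KCNQ2 with more thallium influx and brighter signal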
KCNQ2 inh conf: rat KCNQ2 potassium channel inhibitors, confirmation, cell-based, thallium flux | hit rate 57% among 1,000 | KCNQ2-expressing cells, inhibition; stronger effect = lower value | AID 493025, 2011 | activity change, negative = inhibition, % at 10 µM | shares compounds with KCNQ2 inh
KCNQ1 spec: human KCNQ1 channel inhibition, counter-screen for KCNQ2 inhibitor project, cell-based, FluxOR thallium flux | KCNQ1-expressing cells, FluxOR thallium flux fluorescence; stronger effect = lower value | hit rate 15% among 1,000 | activity change, negative = inhibition, % at 10 µM | shares compounds with KCNQ2 inh;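 active means activity change at least 3 SD of negative controls below their mean in both duplicate wells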;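 further: CHO cells stably transfected with KCNQ1 and depolarized by potassium stimulus; peak minus minimum fluorescence over baseline after thallium addition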
Target sequence (P51787 whole entry, looked up): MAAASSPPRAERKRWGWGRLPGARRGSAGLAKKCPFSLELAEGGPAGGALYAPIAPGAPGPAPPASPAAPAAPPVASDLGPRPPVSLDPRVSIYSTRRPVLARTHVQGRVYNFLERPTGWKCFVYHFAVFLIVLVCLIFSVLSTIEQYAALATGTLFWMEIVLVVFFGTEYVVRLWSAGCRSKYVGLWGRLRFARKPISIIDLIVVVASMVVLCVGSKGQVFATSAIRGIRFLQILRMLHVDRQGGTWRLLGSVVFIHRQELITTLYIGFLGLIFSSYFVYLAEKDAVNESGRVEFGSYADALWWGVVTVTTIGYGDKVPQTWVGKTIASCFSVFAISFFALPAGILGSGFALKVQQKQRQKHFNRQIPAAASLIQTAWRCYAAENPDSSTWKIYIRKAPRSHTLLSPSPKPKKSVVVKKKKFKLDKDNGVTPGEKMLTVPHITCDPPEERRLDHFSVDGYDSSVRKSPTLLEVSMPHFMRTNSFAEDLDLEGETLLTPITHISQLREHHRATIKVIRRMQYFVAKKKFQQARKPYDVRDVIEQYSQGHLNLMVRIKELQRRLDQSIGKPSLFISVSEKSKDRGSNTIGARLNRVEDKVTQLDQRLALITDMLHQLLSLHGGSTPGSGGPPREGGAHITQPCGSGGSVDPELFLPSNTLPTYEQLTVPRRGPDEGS
CHO Tl ctr: thallium flux change in parental CHO cells, counter-screen for KCNQ2 inhibitor project. shares compounds with KCNQ2 inh. stronger effect = lower value. activity change, % at 10 µM. hit rate 14% among 1,000. AID 493029, 2011
KCNQ2 patch conf: rat KCNQ2 channel inhibitors, confirmation, cell-based, automated patch clamp, single concentration | KCNQ2-expressing cells, automated patch clamp current | calls only at 10 µM | hit rate 49% among 550 | shares compounds with KCNQ2 inh
Of the large screens only hits and unclear results are named; the others gave an inactive call (follow-up assays come after a bar, where shown). Unless noted, how the calls were made is not given here.

CCc1ccccc1NC(=O)/C(=C/c1ccco1)c1ccccc1	KCNQ2 inh -7.7 | KCNQ2 inh conf -29% | KCNQ1 spec inactive | CHO Tl ctr inactive | KCNQ2 patch conf active
CNC(=O)c1ccc(-c2sc3nc(N4CCOCC4)c4c(c3c2N)CCCC4)o1	KCNQ2 inh -9.5 | KCNQ2 inh conf -22% | KCNQ1 spec inactive | CHO Tl ctr inactive | KCNQ2 patch conf inactive
CC1CCN(CC(O)CN2c3ccccc3Sc3ccccc32)CC1 (configuration not stated)	none (no result: KCNQ2 enhance)
COc1ccc(C)cc1S(=O)(=O)N(C)CC(=O)N1CCN(C)CC1	none
c1ccc(C(c2ccccc2)N2CCN(Cc3nnnn3C3CCCC3)CC2)cc1	none (no result: KCNQ2 enhance)
O=C(NCc1ccco1)c1csc(Nc2ccccc2Cl)n1	KCNQ2 inh -8.3 | KCNQ2 inh conf inactive | KCNQ1 spec inactive | CHO Tl ctr inactive
O=C(CCN1CCCCC1)c1ccccc1	none (no result: KCNQ2 enhance)
COc1ccc(C(=O)C(OC(=O)c2ccccc2)c2ccccc2)cc1 (configuration not stated)	KCNQ2 inh -7.05 | KCNQ2 inh conf inactive | KCNQ1 spec inactive | CHO Tl ctr inactive
O=S(=O)(c1ccc(Cl)cc1)N1CCN=C1SCc1cccnc1	none
O=C(NC1CCCCC1)N(Cc1ccccc1)Cc1ccco1	KCNQ2 inh -8.1 | KCNQ2 inh conf inactive | KCNQ1 spec inactive | CHO Tl ctr inactive
O=C(N1CCN(c2ccccc2)CC1)C12CC3CC(CC(C3)C1)C2	none (no result: KCNQ2 enhance)
COc1cccc(CN(C)C(=O)CC2C(=O)NCCN2C2Cc3ccccc3C2)c1 (configuration not stated)	none (no result: KCNQ2 enhance)
O=C(c1cccc(OC2CCN(Cc3cccc(OCCO)c3)CC2)c1)N1CCCC1	none
COC(=O)CSc1nnc(SCc2ccc(OC)cc2)s1	none
CCN(CC)S(=O)(=O)c1ccc(N)cc1	none
COc1ccc(CCC(C)NCc2ccc(C(F)(F)F)cc2)cc1 (configuration not stated)	none
O=C(CN1C(=O)c2ccccc2S1(=O)=O)c1ccccc1	none (no result: KCNQ2 enhance)
Cc1cccc(-c2nnc(SCc3ccc(C#N)cc3)n2Cc2ccco2)c1	KCNQ2 inh -8.8 | KCNQ2 inh conf -26% | KCNQ1 spec inactive | CHO Tl ctr inactive
COc1ccccc1C(CC(=O)Nc1ccc(Cl)cc1)c1ccc(OC(C)C)cc1 (configuration not stated)	none (no result: KCNQ2 enhance)
C/C(=N\NC(=O)c1c[nH]c2ccccc12)c1ccc(C)o1	none
CCN(CC)S(=O)(=O)c1ccc(Cl)c(OC)c1	none
Cc1cc(C)c(-c2noc(C(=O)OC(C)(C)C)c2C(=O)OC(C)(C)C)c(C)c1	KCNQ2 inh -10 | KCNQ2 inh conf inactive | KCNQ1 spec inactive | CHO Tl ctr inactive
COc1ccc(NC(=O)CN(C)C(=O)c2cc(-c3ccc(OC)cc3)nc3ccccc23)cc1	none
CCOC(=O)CN(Cc1sccc1C)C(=O)Nc1ccc(OCC)cc1	none
CC(C)c1c(O)nc(SCC(=O)N2CCOCC2)[nH]c1=O	none
CCN1CCN(c2cc(N3CCc4ccccc4C3)c(F)cc2[N+](=O)[O-])CC1	KCNQ2 inh -6.9 | KCNQ2 inh conf -29% | KCNQ1 spec inactive | CHO Tl ctr inactive
Nc1ccc(-c2nc3c(Cl)cc(N)cc3[nH]2)cc1	none
CC(=O)N=Cc1c(C)c(C#N)c(=O)n(C)c1O	none (no result: KCNQ2 enhance)
COc1cc(COCC(O)CN2CCc3ccccc3C2)cc(OC)c1OC (configuration not stated)	none
Cc1ccc(OCC(=O)N/N=C/C=C/c2ccco2)cc1	none (no result: KCNQ2 enhance)
COc1ccc(-c2cc(C(=O)N(C)Cc3ccc(F)cc3)c3ccccc3n2)cc1OC	KCNQ2 inh -7.5 | KCNQ2 inh conf -53% | KCNQ1 spec -48% | CHO Tl ctr -56% | KCNQ2 patch conf active
COc1cc(OC)cc(C(=O)Nn2cc(C(=O)Nc3ccccc3F)c3ccccc3c2=O)c1	KCNQ2 inh -7.14 | KCNQ2 inh conf inactive | KCNQ1 spec inactive | CHO Tl ctr inactive
COc1ccccc1CNC(=O)C1CCN(Cc2nc(-c3cccc(Cl)c3)oc2C)CC1	KCNQ2 inh -7.78 | KCNQ2 inh conf inactive | KCNQ1 spec inactive | CHO Tl ctr inactive
N#C/C(=N\Nc1ccc(Br)cc1)C(=N)N1CCOCC1	none
COc1ccccc1CNC(=O)C(=O)NCC1OCCN1C(=O)c1ccc(Cl)cc1 (configuration not stated)	none
COc1ccc(C(CC(=O)c2ccc(C)cc2)Nc2ccc([N+](=O)[O-])cc2)cc1 (configuration not stated)	KCNQ2 inh -6.9 | KCNQ2 inh conf -42% | KCNQ1 spec -33% | CHO Tl ctr -26% | KCNQ2 patch conf inactive
O=C(Nc1ccc(Cl)cc1)c1ccco1	none
Cc1ccc(C(=O)C(c2ccccc2)N2Cc3ccccc3C2=N)cc1 (configuration not stated)	KCNQ2 inh -8.6 | KCNQ2 inh conf -32% | KCNQ1 spec inactive | CHO Tl ctr inactive | KCNQ2 patch conf active
Cc1ccc(Nc2ccc(C(=O)NC3CCCCC3)cn2)cc1	none (no result: KCNQ2 enhance)
CCN(Cc1ccccc1)C(c1cccs1)c1nnnn1C1CCCCC1 (configuration not stated)	KCNQ2 inh -10.3 | KCNQ2 inh conf -33.5% | KCNQ1 spec inactive | CHO Tl ctr inactive | KCNQ2 patch conf inactive
COc1cc(NC(=O)C(c2ccccc2)c2ccccc2)c(C(=O)O)cc1OC	none
COC(=O)c1cn(NC(=O)c2cccc(N(C)C)c2)c(=O)c2ccccc12	KCNQ2 inh -7.83 | KCNQ2 inh conf -45.0% | KCNQ1 spec -35.5% | CHO Tl ctr -30.0% | KCNQ2 patch conf active
O=c1c2ccccc2c(C=NC2CCS(=O)(=O)C2)c(O)n1-c1ccccc1 (configuration not stated)	none
Cn1c2ccccc2c2nnc(SCC(=O)Nc3ccccc3F)nc21	none
CC1CCN(C(=O)CCC(=O)N2CC(C)Oc3ccccc32)CC1 (configuration not stated)	none (no result: KCNQ2 enhance)
Cc1ccccc1NC(=O)c1c(-c2ccccc2)noc1C	KCNQ2 inh -9.5 | KCNQ2 inh conf inactive | KCNQ1 spec inactive | CHO Tl ctr inactive
CCN(Cc1ccccc1)C(=O)CCc1nnc(CCCc2ccccc2)o1	KCNQ2 inh -10 | KCNQ2 inh conf -26% | KCNQ1 spec inactive | CHO Tl ctr inactive | KCNQ2 patch conf active
COc1ccc(C)cc1NC(=O)C(Sc1nnc2ccccn12)c1ccccc1 (configuration not stated)	none (no result: KCNQ2 enhance)
COc1cc(CNc2ncc(-c3ccc(Cl)cc3)n2C)cc(OC)c1OC	none (no result: KCNQ2 enhance)
CCC(C)(C)n1nnnc1C(c1ccc(C)cc1)N(Cc1ccco1)Cc1cccs1 (configuration not stated)	KCNQ2 inh -9.9 | KCNQ2 inh conf inactive | KCNQ1 spec inactive | CHO Tl ctr inactive
C=C(Cl)COC(=O)[C@H]1C2C=CC(C2)C1C(=O)O (some centres not stated)	none (no result: KCNQ2 enhance)

High-throughput results: PubChem BioAssay, Johns Hopkins Ion Channel Center
